What all share (experiment): NCI-60 one-dose screen, 48 h (100 = growth as untreated, 0 = no growth, -100 = all killed)
What all share (conditions): 10 µM unless noted

Experiment [1] relates to HCT-15 colon.
The subject of experiment [2] is HT29 colon.
Experiment [3] has as its system SNB-75 CNS.
Experiment [4] deals with SNB-19 CNS.
Experiment [5] concerns U251 CNS.
Experiment [6] relates to PC-3 prostate.
For experiment [7], the system named is SK-MEL-5 melanoma.
The test system of experiment [8] is UACC-62 melanoma.
Experiment [9] concerns LOX IMVI melanoma.
In experiment [10] the test system is SK-MEL-28 melanoma.

Compounds without any hit were thinned out: in the full panel of roughly 83,000, 20% have a hit.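 Method: cells in 96-well plates; compound added at one concentration; 48 h incubation; percent growth measured; values under 10 scored active.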 Unmarked numbers belong to inactive results. Active and inactive are the calls of the source.

`Cc1cc(NCc2cc(Nc3ccnc4cc(Cl)ccc34)ccc2F)nc(N2CCN(C)CC2)n1`: the growth in experiment [1] is -42.9% (active); in experiment [2], -24.5% (active); in experiment [3], -50.9% (active); in [4], 29.7%; in experiment [5], -28.2% (active); in experiment [6], 21.5%. Moreover, the growth in experiment [7] is -98% (active); in experiment [8], -63.8% (active); in experiment [9] it was -86.6% (active); in [10], -70% (active).
`COc1ccc2c(c1)O/C(=C\c1cccc(OCC(=O)Nc3nc4ccccc4s3)c1)C2=O`: the growth in [1] is 81.5%; in experiment [2], 110%; in experiment [3], 102%; in experiment [4], 83.6%; in experiment [5] it was 70.5%; in experiment [6] it was 35%. Also, the growth in [7] was 96.7%; in [8], 83.9%; in experiment [9], -85% (active); in experiment [10], 96.7%.
Regarding `CCN1C(=O)N(CC)C2Nn3c(s/c(=C4\C(=O)N(C)c5ccccc54)c3=O)=NC21` (stereo not given), the growth in [1] is 29.7%; in [2], 74.9%; in experiment [3] it was 9.74% (active); in [4], 56.5%; in [5], 39.7%; in experiment [6], 27.8%. The growth was 36.4% in experiment [7], 51% in [8], 55.9% in [9] and 59.3% in [10].
Turning to `CC(=O)C(C)Cc1cc2c(cc1C)C(C)(C)CCC2(C)C` (stereo not given), the growth in experiment [1] is 96.7%; in experiment [2], 93.3%; in experiment [3], 96.4%; in [4], 116%; in experiment [5], 97.1%; in experiment [6] it was 77.4%. Besides, the growth in experiment [7] was 103%; in experiment [8] it was 99.4%; in experiment [9], 90.7%; in experiment [10], 106%.
Consider `CC(C)(C)c1ccc(/C=C/C(=O)Nc2ccc(O)cc2)cc1`, for which the growth in [1] was 43.4%; in experiment [2], 18.7%; in experiment [3], 96.6%; in experiment [4] it was 83.3%; in [5], 72.8%; in experiment [6], 59%. The growth in experiment [7] is 51.4%; in experiment [8], 55.1%; in experiment [9], -3.96% (active); in experiment [10], 86.5%.
Regarding `COc1nc2c(c(=O)n1C)CN(c1ccccc1)C(=O)CN2C`, the growth in [1] was 52.7% [100 µM]; in experiment [2], 62.3% [100 µM]; in experiment [3], 45% [100 µM]; in [4], 57.4% [100 µM]; in experiment [5], 62.6% [100 µM]; in [6], 37.7% [100 µM]. In addition, the growth is 48.4% [100 µM] in [7], 43.9% [100 µM] in [8], 70.3% [100 µM] in experiment [9] and 90.4% [100 µM] in experiment [10].
With `NC(=S)N/N=C/Cc1ccccc1`, the growth is 87.4% in experiment [1]; 94.7% in experiment [2]; 110% in [3]; 104% in experiment [4]; 98.4% in experiment [5]; 91.4% in experiment [6]. For the same molecule, the growth in experiment [7] was 107%; in [8], 108%; in experiment [9], 73%; in experiment [10] it was 109%.
Regarding `COc1ccc(CN2C(=O)C(Cl)=C(Nc3cccc(C(F)(F)F)c3)C2=O)cc1`, the growth in experiment [1] was 34.8%; in experiment [2], 57.1%; in experiment [3], 66.9%; in experiment [4], 44.7%; in experiment [5] it was 28.2%; in experiment [6], 19.2%. Besides, the growth in [7] is 63.3%; in experiment [8], 58.1%; in experiment [9], 25.2%; in experiment [10], 55.2%.
In the case of `c1coc(-c2c3ccc(=[N+]4CCCCC4)cc-3oc3cc(N4CCCCC4)ccc23)c1`, the growth was -80.7% (active) in [1]; -80.9% (active) in [2]; -67.8% (active) in [3]; -93.2% (active) in [4]; -85.2% (active) in [5]; -73.8% (active) in experiment [6]. The growth is -90.7% (active) in experiment [7], -81.3% (active) in experiment [8], -87.2% (active) in [9] and -88.7% (active) in experiment [10].
Turning to `COc1ccc(CNC(=O)C(O)C(Cc2ccccc2)NC(=O)c2[nH]c3ccccc3c(=O)c2C)cc1OC` (stereo not given), the growth in experiment [1] is 101%; in [2], 100%; in experiment [3], 107%; in experiment [4] it was 100%; in experiment [5], 101%; in experiment [6], 102%. The growth in experiment [7] was 103%; in experiment [8], 103%; in [9], 104%; in experiment [10] it was 109%.
On to `CN(C)CC1=NC2SC=C(c3ccccc3)C2C(=O)N1CC#N` (stereo not given), for which the growth is 105% in experiment [1]; 101% in experiment [2]; 87.6% in experiment [3]; 108% in [4]; 104% in experiment [5]; 71.4% in experiment [6]. The growth in experiment [7] was 107%; in experiment [8], 87.3%; in experiment [9] it was 99.7%; in experiment [10], 119%.
For the molecule `Nc1ccc2c(c1)c(N)nn2C(=O)Nc1ccc(Cc2ccccc2)cc1`, the growth was 44.5% in experiment [1]; 76.8% in experiment [2]; 126% in experiment [3]; 105% in experiment [4]; 59.9% in [5]; 60.2% in experiment [6]. For the same molecule, the growth was 71.7% in [7], 7.09% (active) in experiment [8], 40.3% in [9] and 115% in [10].
Consider `CC(C)(C)C(CCc1ccc(Cl)cc1)N1CCN(C2CCCCC2)CC1` (stereo not given), for which the growth in experiment [1] is 38.1%; in experiment [2] it was 12.6%; in experiment [3] it was 77.7%; in experiment [4], 70.6%; in experiment [5], 38.1%; in experiment [6] it was 27.7%. For the same molecule, the growth in experiment [7] was 46.4%; in experiment [8] it was 46.8%; in experiment [9], -20.3% (active); in [10], 83.1%.
Take `COc1ccc(S(=O)(=O)NCCNc2nccc(-c3c(-c4cccc(F)c4)nc4sccn34)n2)cc1`: the growth in experiment [1] was 23.4%; in [2], 23.9%; in experiment [3], -0.29% (active); in experiment [4], 58.3%; in experiment [5] it was 52.5%; in [6], 29.4%. Further, the growth in experiment [7] is 9.62% (active); in [8], 39%; in experiment [9], 32.9%; in experiment [10], 60%.

The values are drawn from PubChem BioAssay (NCI).
